Consider 9 molecules from PubChem BioAssay (NCI).

Test [1] in a line: NCI Yeast Anticancer Drug Screen. Data for the rad50 strain (AID 155).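 Further: 0% = growth of vehicle-only cultures of the same strain.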 To be noted: S. cerevisiae rad50 strain growth inhibition, hits give high values. The essentials: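 Readout: growth inhibition relative to vehicle-treated cultures. Compound exposure was carried out in a genetically defined yeast strain deficient in DNA damage repair.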
Test [2] is described as follows: NCI Yeast Anticancer Drug Screen. Data for the mec2-1 strain (AID 157). To be noted: S. cerevisiae mec2-1 strain, hits give high values. The essentials: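 Mutant yeast (mec2-1) grown with compound; growth inhibition relative to vehicle control reported.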
A short description of test [3]: NCI Yeast Anticancer Drug Screen. Data for the sgs1 mgt1 strain (AID 161).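 Further: 0% = growth of cultures given vehicle only.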 To be noted: S. cerevisiae sgs1 mgt1 strain, hits give high values. The essentials:
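Compounds are added to genetically altered yeast, and growth is compared with cultures given vehicle alone to give percent inhibition.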

Test [4] is described as follows: NCI Yeast Anticancer Drug Screen. Data for the cln2 rad14 strain (AID 165).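 Further: 0% = growth equal to vehicle treated cultures.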 To be noted: S. cerevisiae cln2 rad14 strain, hits give high values. The essentials: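 Readout is yeast growth inhibition versus vehicle-treated controls, using a strain with cln2 and rad14 alterations exposed to compound.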
Test [5] is described as follows: NCI Yeast Anticancer Drug Screen. Data for the bub3 strain (AID 167). To be noted: S. cerevisiae bub3 mutant strain, hits give high values. The essentials: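 Readout: yeast growth inhibition, expressed relative to vehicle-only wells. The test organism is a mutant strain from a panel with lesions in DNA repair or checkpoint genes.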
Test [6] is described as follows: NCI Yeast Anticancer Drug Screen. Data for the mlh1 rad18 strain (AID 175). To be noted: S. cerevisiae mlh1 rad18 strain growth inhibition, hits give high values. The essentials:
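Genetically defined yeast (DNA repair-deficient) exposed to compounds; growth inhibition determined relative to vehicle.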

Where [7] appears, read: at 5.0 µM (retest, dose inferred, filed as 0.5).
Setting [8] is: at 50.0 µM (retest, dose inferred, filed as 5.0).

Each structure is given as a SMILES string. Compounds without any hit were thinned out: in the full panel of roughly 79,000, 15% have a hit. Values without a mark were called inactive. Activity calls are given as the source filed them. No stated cut-off is given here; in the data, active means growth inhibition above about 70%; inactive means the rest.

Turning to `CN(NC(=O)/C(=C/c1ccc2c(c1)OCO2)NC(=O)c1ccccc1)c1ccnc2cc(Cl)ccc12`, the growth inhibition in test [1] (setting [7]) was -7%; in test [1] (setting [8]), -10%; in test [1] (at 50.0 µM), 89.7% (active); in test [2] (setting [7]) it was -15%; in test [2] (setting [8]), -2%; in test [2] (at 50.0 µM), 46%. Also, the growth inhibition in test [3] (setting [7]) is -9%; in test [3] (setting [8]) it was -15%; in test [3] (at 50.0 µM) it was 78% (active); in test [4] (setting [7]), 22%; in test [4] (setting [8]) it was 11%; in test [4] (at 50.0 µM), 55.6%. The growth inhibition is 8% in test [5] (setting [7]); 33% in test [5] (setting [8]); 72.2% (active) in test [5] (at 50.0 µM); 10% in test [6] (setting [7]); 11% in test [6] (setting [8]); 87.7% (active) in test [6] (at 50.0 µM).

Consider `COc1cc2c(c(OC)c1OC)-c1ccc(=O)c(OC)cc1[C@@H](N)CC2`, for which the growth inhibition was 25% in test [1] (setting [7]); 22% in test [1] (setting [8]); -5.6% in test [1] (at 50.0 µM); 22% in test [2] (setting [7]); 16% in test [2] (setting [8]); -26.4% in test [2] (at 50.0 µM). Besides, the growth inhibition in test [3] (setting [7]) is 22%; in test [3] (setting [8]) it was 21%; in test [3] (at 50.0 µM), -12.5%; in test [4] (setting [7]), 24%; in test [4] (setting [8]), 32%; in test [4] (at 50.0 µM) it was -15.4%. Also, the growth inhibition in test [5] (setting [7]) was 25%; in test [5] (setting [8]) it was 19%; in test [5] (at 50.0 µM), -5.1%; in test [6] (setting [7]), 29%; in test [6] (setting [8]) it was 26%; in test [6] (at 50.0 µM) it was -49.5%.

On to `CCOC(=O)C12CCSC1C1(C#N)C(C#N)=CC2(N=P(c2ccccc2)(c2ccccc2)c2ccccc2)n2c(=O)n(-c3ccccc3)c(=O)n21` (configuration not stated), for which the growth inhibition is 45% in test [1] (setting [7]); 29% in test [1] (setting [8]); 68% in test [1] (at 50.0 µM); 93% (active) in test [2] (setting [7]); 18% in test [2] (setting [8]); 39.9% in test [2] (at 50.0 µM). The growth inhibition in test [3] (setting [7]) is 28%; in test [3] (setting [8]), 8%; in test [3] (at 50.0 µM), 59.9%; in test [4] (setting [7]), 32%; in test [4] (setting [8]), 34%; in test [4] (at 50.0 µM), 58.5%. The growth inhibition in test [5] (setting [7]) is 96% (active); in test [5] (setting [8]) it was 46%; in test [5] (at 50.0 µM) it was 88.5% (active); in test [6] (setting [7]), 46%; in test [6] (setting [8]), 31%; in test [6] (at 50.0 µM), 53.9%.

As for `O=C(/C=C(\C(=O)c1ccccc1)N(/C(=C/C(=O)c1ccccc1)C(=O)c1ccccc1)c1ccccc1)c1ccccc1`, the growth inhibition in test [1] (setting [7]) was 2%; in test [1] (setting [8]), 30%; in test [1] (at 50.0 µM), 92.2% (active); in test [2] (setting [7]), -3%; in test [2] (setting [8]) it was 13%; in test [2] (at 50.0 µM), 88.8% (active). The growth inhibition in test [3] (setting [7]) was -5%; in test [3] (setting [8]), 30%; in test [3] (at 50.0 µM) it was 90.8% (active); in test [4] (setting [7]) it was -2%; in test [4] (setting [8]), -21%; in test [4] (at 50.0 µM) it was 83.5% (active). The growth inhibition in test [5] (setting [7]) was 0%; in test [5] (setting [8]) it was 34%; in test [5] (at 50.0 µM), 88.4% (active); in test [6] (setting [7]) it was 0%; in test [6] (setting [8]) it was 12%; in test [6] (at 50.0 µM) it was 92.7% (active).

As for `CN(C)C(=S)/N=c1\ss/c(=N\C(=S)N(C)C)n1-c1ccc(Cl)cc1`, the growth inhibition was 9% in test [1] (setting [7]); 9% in test [1] (setting [8]); 94.2% (active) in test [1] (at 50.0 µM); 14% in test [2] (setting [7]); -7% in test [2] (setting [8]); 92.1% (active) in test [2] (at 50.0 µM). Further, the growth inhibition is 7% in test [3] (setting [7]); 13% in test [3] (setting [8]); 95.7% (active) in test [3] (at 50.0 µM); 5% in test [4] (setting [7]); -10% in test [4] (setting [8]); 72.3% (active) in test [4] (at 50.0 µM). For the same molecule, the growth inhibition was 3% in test [5] (setting [7]); -2% in test [5] (setting [8]); 90% (active) in test [5] (at 50.0 µM); 8% in test [6] (setting [7]); 29% in test [6] (setting [8]); 96.2% (active) in test [6] (at 50.0 µM).

Regarding `Oc1cccc(/C=C/c2ccncc2)c1`, the growth inhibition in test [1] (setting [7]) was 0%; in test [1] (setting [8]) it was 28%; in test [1] (at 50.0 µM) it was 75.1% (active); in test [2] (setting [7]) it was -4%; in test [2] (setting [8]) it was 13%; in test [2] (at 50.0 µM), 37.6%. Further, the growth inhibition in test [3] (setting [7]) is -3%; in test [3] (setting [8]), 25%; in test [3] (at 50.0 µM) it was 65.5%; in test [4] (setting [7]), -6%; in test [4] (setting [8]), 15%; in test [4] (at 50.0 µM), 25.9%. For the same molecule, the growth inhibition in test [5] (setting [7]) was -6%; in test [5] (setting [8]), 22%; in test [5] (at 50.0 µM) it was 63.8%; in test [6] (setting [7]) it was -1%; in test [6] (setting [8]), 12%; in test [6] (at 50.0 µM), 65.5%.

Regarding `CCOc1ccc2c(c1)n([O-])c1ccccc1[n+]2=O`, the growth inhibition in test [1] (setting [7]) was 88% (active); in test [1] (setting [8]), 98% (active); in test [1] (at 50.0 µM), 56%; in test [2] (setting [7]), 12%; in test [2] (setting [8]), 99% (active); in test [2] (at 50.0 µM) it was 97.4% (active). The growth inhibition is 55% in test [3] (setting [7]); 99% (active) in test [3] (setting [8]); 99.2% (active) in test [3] (at 50.0 µM); 31% in test [4] (setting [7]); 98% (active) in test [4] (setting [8]); 98.1% (active) in test [4] (at 50.0 µM). The growth inhibition in test [5] (setting [7]) is 17%; in test [5] (setting [8]), 98% (active); in test [5] (at 50.0 µM), 98.8% (active); in test [6] (setting [7]), 81% (active); in test [6] (setting [8]), 98% (active); in test [6] (at 50.0 µM) it was 99.1% (active).

In the case of `CC1(c2ccccc2)Nc2ccccc2C1=Nc1ccccc1` (configuration not stated), the growth inhibition in test [1] (setting [7]) is -1%; in test [1] (setting [8]), 34%; in test [1] (at 50.0 µM), 93.5% (active); in test [2] (setting [7]), -4%; in test [2] (setting [8]), 30%; in test [2] (at 50.0 µM), 97.7% (active). Besides, the growth inhibition is -3% in test [3] (setting [7]); 54% in test [3] (setting [8]); 96.3% (active) in test [3] (at 50.0 µM); -8% in test [4] (setting [7]); 75% (active) in test [4] (setting [8]); 97.2% (active) in test [4] (at 50.0 µM). In addition, the growth inhibition is -7% in test [5] (setting [7]); 77% (active) in test [5] (setting [8]); 95.8% (active) in test [5] (at 50.0 µM); -2% in test [6] (setting [7]); 86% (active) in test [6] (setting [8]); 97.3% (active) in test [6] (at 50.0 µM).

Consider `CCO/C=C1/N=C(c2cc(Cl)cc([N+](=O)[O-])c2)OC1=O`, for which the growth inhibition was 4% in test [1] (setting [7]); -7% in test [1] (setting [8]); 11.7% in test [1] (at 50.0 µM); -2% in test [2] (setting [7]); 12% in test [2] (setting [8]); 1.3% in test [2] (at 50.0 µM). The growth inhibition is -15% in test [3] (setting [7]); 2% in test [3] (setting [8]); 13.7% in test [3] (at 50.0 µM); 18% in test [4] (setting [7]); 22% in test [4] (setting [8]); -60.5% in test [4] (at 50.0 µM). Moreover, the growth inhibition is 6% in test [5] (setting [7]); 5% in test [5] (setting [8]); -8.75% in test [5] (at 50.0 µM); -15% in test [6] (setting [7]); 6% in test [6] (setting [8]); 9.15% in test [6] (at 50.0 µM).
